# According to PubChem BioAssay (NCATS):
# Inconclusive results are not listed. Entries that show only a call come without a potency. The source made the active and inactive calls. The call rests on the fitted dose curve; in most records, active means well fitted curve in the direction sought with a large enough effect; inconclusive means small, poorly fitted or top-dose-only effect, or another doubt; inactive means no such curve, though single readings can be large; an effect the other way counts as inactive or inconclusive.
# How the values were obtained:
# [1] = target: Aldehyde dehydrogenase, mitochondrial (Homo sapiens) (UniProt P05091); assay: qHTS for Inhibitors of the Aldehyde Dehydrogenase Family (ALDH2) Primary screen (AID 2061308); settings: ALDH2 enzyme inhibition qHTS, 1536-well; series mostly up to 56 µM; further: nearly all actives have a fitted effect of over 55% in size
# [2] = target: Retinaldehyde dehydrogenase 3 (Homo sapiens) (UniProt P47895); assay: qHTS for Inhibitors of the Aldehyde Dehydrogenase Family (ALDH1A3) Primary screen (AID 2061315); settings: ALDH inhibition qHTS; series mostly up to 56 µM
Structure (SMILES),Potency [1],Potency [2]
CN(C)c1cccc(NS(=O)(=O)c2ccc(NC(=O)Cc3ccc(Cl)c(Cl)c3)cc2)c1,inactive,inactive
O=S(=O)(Nc1ccc(S(=O)(=O)Nc2nccs2)cc1)c1ccc2ccccc2c1,inactive,inactive
COC(=O)c1ccccc1S(=O)(=O)Nc1cc(=O)c2ccccc2[nH]1,inactive,inactive
Cc1cc(-c2nnc3n2CCCCC3)c(C)n1-c1ccncc1,inactive,inactive
O=[S+]([O-])(c1cc2ccccc2o1)N1CCN([S+](=O)([O-])c2c(F)cccc2F)CC1,inactive,inactive
Cc1ccc(S(=O)(=O)Nc2ccccc2C(=O)Nc2ccc(-c3ccccc3)cc2)cc1,inactive,inactive
Cc1nc(NCCO)c2nc(-c3ccccc3)n(CCCN(C)C)c2n1,inactive,inactive
O=C(NC(c1ccco1)c1cc(Cl)c2cccnc2c1O)c1ccccc1 (centres undefined),inactive,inactive
CCOc1ccc(CCNC(=O)c2ccc3ccccc3n2)cc1OCC,inactive,inactive
Cc1ccc(-c2cc(C(=O)Nc3ccc(Cl)cc3)c3ccccc3n2)cc1C,inactive,inactive
CN(C)c1cccc(-c2ncc(F)c(N3CCC(C(N)=O)CC3)n2)c1,inactive,inactive
Cc1ccc(NC(=O)c2cnn3c(C)cc(C)nc23)c(C)c1,inactive,inactive
C[n+]1cc(C(O)(c2ccccc2)c2ccccc2)n2ccccc21,inactive,inactive
Cc1noc(C)c1-c1ccc2ncnc(NCc3cccc(-c4ccccc4)c3)c2c1,inactive,inactive
O=C(Nc1ccc(Cl)c(Cl)c1)Nc1nnc(C2CCCCC2)s1,inactive,inactive
Cn1cc2ccc(-c3ccc4ncnc(NCc5cccs5)c4c3)cc2n1,inactive,inactive
c1csc(CNc2ncnc3ccc(-c4ccc5c(c4)OCCO5)cc23)c1,inactive,inactive
O=c1[nH]c2ccc(S(=O)(=O)N3CCN(S(=O)(=O)c4c(F)cccc4F)CC3)cc2[nH]c1=O,inactive,inactive
c1ccc(OCc2nnc3n2N=C(c2ccccc2)CS3)cc1,inactive,inactive
Clc1cccc(-c2nc(-c3ccc(-c4nn[nH]n4)cc3)no2)c1,inactive,inactive
O=C(NCc1ccc(Cl)c(Cl)c1)Nc1nnc(-c2ccncc2)s1,inactive,inactive

Structure (SMILES),Potency [1],Potency [2]
O=S(=O)(Nc1nccs1)c1ccc(NCc2cccc(O)c2)cc1,inactive,inactive
CCN(CC)CCCCn1c(-c2ccccc2)nc2c(NCCOC)nc(C)nc21,inactive,inactive
N#Cc1ccc(NS(=O)(=O)c2ccc(NC(=O)Cc3ccc(F)c(Cl)c3)cc2)cc1,inactive,inactive
Cc1ccc(NS(=O)(=O)c2ccc3c(c2)N(C)CCO3)cc1C,inactive,inactive
CCCCNc1ncc2c(-c3ccc(S(=O)(=O)N4CCOCC4)cc3)nn(C3CCC(O)CC3)c2n1 (centres undefined),inactive,inactive
O=C1c2ccccc2C(=O)N1c1cc(=O)c2ccccc2[nH]1,inactive,inactive
Cc1ccc(-c2nc3ccccc3[nH]2)cc1NC(=O)c1ccc(-c2cccc(Cl)c2)o1,inactive,inactive
Cc1csc(CNc2ncnc3ccc(-c4ccc(C(=O)O)o4)cc23)n1,inactive,inactive
O=S(=O)(c1ccc2c(c1)OCCO2)N1CCN(S(=O)(=O)c2ccc3nc(Cl)c(Cl)nc3c2)CC1,inactive,inactive
Cc1cc(C)nc(NC(=S)N2CCN(c3ccc4nncn4c3)CC2)c1,inactive,inactive
Cc1ccc(-c2ccc(=O)n(CCNC(C)c3ccco3)n2)cc1 (centres undefined),inactive,inactive
O=C1c2ccccc2C(=O)N1c1cncc2ccccc12,inactive,inactive
Cc1cn2c(n1)Cc1ccc(Cl)cc1C(c1ccc(N)cc1)=N2,inactive,inactive
Cc1ccc(OCCn2c(CCNC(=O)Cc3cccc4ccccc34)nc3ccccc32)cc1,inactive,inactive
CCN(CC)CCCCn1c(-c2ccccc2)nc2c(N(CCOC)CCOC)nc(C)nc21,inactive,inactive
Cc1ccc(S(=O)(=O)Nc2cnccc2C(=O)Nc2nc(-c3cccc(C)c3)cs2)cc1,inactive,inactive
Cc1ccc(OCCn2c(CCNC(=O)C3CCN(C(=O)OC(C)(C)C)CC3)nc3ccccc32)cc1,inactive,inactive
Cc1nc(NC2CCCCC2)c2nc(-c3ccccc3)n(CCN3CCCCC3)c2n1,inactive,inactive
Cc1cccc(NC(=O)c2cc(-c3ccc(C)c(C)c3)nc3ccccc23)c1,inactive,inactive
COc1ccc(C2Nc3ccccc3C(=O)N2Cc2ccco2)cc1COc1c(C)cccc1C (centres undefined),inactive,inactive
CCOC(=O)C1CCN(C(=O)C(C)(C)NC(=O)Nc2ccc3sccc3c2)CC1,inactive,inactive
